Several values for one entry are separate records, joined by “and”; a condition that tells them apart may be missing. Identical values can stand only once. Results filed as inconclusive are left out. Activity calls are given as the source filed them. The calls were made as follows, unless noted: active = hit-call score of the fitted dose curve at least 0.9, where 1 is the maximum; inactive = score below 0.9.

The AC50 is the concentration at which the activity in the assay is half-maximal.

Experiment [1] in a line: IUF_NPC2c_oligodendrocyte_migration_120hr: Leibniz Research Institute for Environmental Medicine (IUF) 120-hour Neural Progenitor Cell Migration Assay for Oligodendrocyte Migration (NPC2c) (AID 2284297).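 Also: O4-positive oligodendrocyte migration distance divided by radial glia migration distance.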 An outline of the steps:
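Human fetal cortex-derived neural progenitor spheres (0.3 mm) were plated on poly-D-lysine/laminin in N2 differentiation medium and exposed to 7 concentrations for 120 h, with half-medium renewal at day 3. Oligodendrocyte migration distance was normalized to radial glia migration, relative to DMSO.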

A short description of experiment [2]: IUF_NPC2a_radial_glia_migration_120hr: Leibniz Research Institute for Environmental Medicine (IUF) 120-hour Neural Progenitor Cell Migration Assay for Radial Glia Migration (NPC2a) (AID 2284298). The essentials: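 Single 0.3 mm primary human fetal-cortex (GW 16-19) NPC spheres were plated on poly-D-lysine/laminin in N2 differentiation medium and exposed from day 0 for 120 h, half-medium refreshed day 3. Migration distance came from Hoechst nuclei-density imaging, relative to DMSO.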

Experiment [3] can be described thus: IUF_NPC2a_radial_glia_migration_72hr: Leibniz Research Institute for Environmental Medicine (IUF) 72-hour Neural Progenitor Cell Migration Assay for Radial Glia Migration (NPC2a) (AID 2284299). An outline of the steps: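 Readout: mean of four manual brightfield measurements of radial glia migration distance (um) at 72 h. hNPC spheres (0.3 mm) exposed to 7 compound concentrations plus solvent control on PDL/laminin, 37C, 5% CO2; activity fitted relative to DMSO.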

A short description of experiment [4]: IUF_NPC2b_neuronal_migration_120hr: Leibniz Research Institute for Environmental Medicine (IUF) 120-hour Neural Progenitor Cell Migration Assay for Neuron Migration (NPC2b) (AID 2284300). The essentials: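 Primary human fetal cortex neural progenitor spheres (0.3 mm) plated on poly-D-lysine/laminin in N2 differentiation medium, exposed 120 h with half-medium refresh at day 3. TUBB3-stained neuron distance from sphere core, normalized to radial glia migration, versus DMSO.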

The nature of experiment [5]: IUF_NPC3_neuronal_differentiation_120hr: Leibniz Research Institute for Environmental Medicine (IUF) 120-hour Neuronal Differentiation Assay (NPC3) (AID 2284301). An outline of the steps: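 hNPC spheres, PDL/laminin, DMEM/F12 3:1 + 1% N2, 37C, 5% CO2; 7 concentrations + solvent control, 5 d exposure, half-change day 3. Fix 120 h; TUBB3/Hoechst ICC, CNN neuron calling; % neurons vs nuclei, DMSO-normalized.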

The nature of experiment [6]: IUF_NPC4_neurite_length_120hr: Leibniz Research Institute for Environmental Medicine (IUF) 120-hour Neuronal Morphology Assay for Neurite Length (NPC4) (AID 2284302). The essentials: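 hNPC spheres (0.3 mm, fetal brain GW 16-19) on PDL/laminin, DMEM:F12 3:1 + 1% N2, 37C 5% CO2; 7 concs + solvent control, day 0-5, half medium change d3; fix 120 h, TUBB3 ICC, mean neurite length um vs DMSO.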

Experiment [7] can be described thus: IUF_NPC5_oligodendrocyte_differentiation_120hr: Leibniz Research Institute for Environmental Medicine (IUF) 120-hour Oligodendrocyte Differentiation Assay (NPC5) (AID 2284304; active = hit-call score of the fitted dose curve at least 0.9, where 1 is the maximum;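 also: primary human fetal neural progenitor spheres plated to migrate and differentiate; share of O4-positive cells among Hoechst nuclei found by CNN image analysis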). An outline of the steps: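 Primary human fetal (GW 16-19) neural progenitor spheres (0.3 mm) plated on poly-D-lysine/laminin in N2 differentiation medium, exposed from day 0 for 120 h with half-medium refresh at day 3; O4-positive cells as percent of Hoechst nuclei, CNN-identified, versus DMSO.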

Experiment [8] in a line: IUF_NPC4_neurite_area_120hr: Leibniz Research Institute for Environmental Medicine (IUF) 120-hour Neuronal Morphology Assay for Neurite Area (NPC4) (AID 2284305; active = hit-call score of the fitted dose curve at least 0.9, where 1 is the maximum). The essentials:
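hNPC spheres on PDL/laminin, N2 medium, 37C/5% CO2; dosed day 0, half-medium refresh day 3; fixed 120 h; TUBB3/Hoechst ICC, high-content imaging; neurite area = mean pixels per neuron (nuclei excluded); DMSO baseline, max 0.1%.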

Experiment [9] is described as follows: IUF_NPC2-5_cytotoxicity_72hr: Cytotoxicity Assessment at 72 hours in the Leibniz Research Institute for Environmental Medicine (IUF) Neural Progenitor Cell Migration and Differentiation Assay for Cytotoxicity (NPC2-5) (AID 2284306; active = hit-call score of the fitted dose curve at least 0.9, where 1 is the maximum;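 also: LDH release into supernatant measured by resorufin fluorescence marking membrane damage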). An outline of the steps: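 hNPC spheres (0.3 mm), PDL/laminin, DMEM/F12 3:1 + 1% N2; cpd from d0, 7 concs + SC, DMSO max 0.1%; half-medium refresh d3. Readout: supernatant LDH via resorufin fluorescence (RFU), 72 h; gain-of-signal fit.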

A short description of experiment [10]: IUF_NPC2-5_cytotoxicity_120hr: Cytotoxicity Assessment at 120 hours in the Leibniz Research Institute for Environmental Medicine (IUF) Neural Progenitor Cell Migration and Differentiation Assay (NPC2-5) (AID 2284307; active = hit-call score of the fitted dose curve at least 0.9, where 1 is the maximum). An outline of the steps: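 Human fetal neural progenitor spheres (0.3 mm, GW 16-19 cortex) were plated on poly-D-lysine/laminin in N2 differentiation medium and exposed for 120 h, with half-medium refresh at day 3. LDH release into supernatant was read by resorufin fluorescence.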

The nature of experiment [11]: IUF_NPC2-5_cell_number_120hr: Cell Number Assessment at 120 hours in the Leibniz Research Institute for Environmental Medicine (IUF) Neural Progenitor Cell Migration and Differentiation Assay (NPC2-5) (AID 2284308).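 Also: count of Hoechst-stained nuclei in migration zone around plated human neural progenitor spheres.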 An outline of the steps:
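Primary human fetal neural progenitor spheres (GW 16-19, 0.3 mm) plated on poly-D-lysine/laminin in N2 differentiation medium, exposed from day 0 for 120 h with half-medium refresh at day 3; Hoechst-positive nuclei counted in migration area versus DMSO control.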

Experiment [12] can be described thus: IUF_NPC2-5_viability_120hr: Viability Assessment at 120 hours in the Leibniz Research Institute for Environmental Medicine (IUF) Neural Progenitor Cell Migration and Differentiation Assay (NPC2-5) (AID 2284312). An outline of the steps: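 Human fetal neural progenitor spheres (0.3 mm) plated on poly-D-lysine/laminin in N2 differentiation medium, exposed 120 h with half-medium refresh at day 3. Viability by alamar blue resazurin fluorescence; 7 concentrations, DMSO max 0.1%.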

Experiment [13] can be described thus: CCTE_Mundy_HCI_iCellGluta_NOG_NeuriteLength: CCTE's Neurite Outgrowth Assay in iCellGluta cells for Neurite Length, Mundy Lab (AID 2284318; active = hit-call score of the fitted dose curve at least 0.9, where 1 is the maximum). The essentials: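 Automated high-content imaging of betaIII-tubulin (Alexa Fluor-488) and Hoechst-stained cells gave neurite length, normalized to the DMSO baseline.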
Experiment [14] in a line: TAMU_PeakParms_SingleDonor1434_Asystole: Texas A&M University (TAMU) 1.5-hr Human Induced Pluripotent Stem Cell (iPSC)-derived Cardiomyocytes Calcium (Ca+2) Flux Assay for Cardiotoxicity: Asystole (quiescence of beating) (AID 2284328; active = hit-call score of the fitted dose curve at least 0.9, where 1 is the maximum). The essentials:
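Donor 1434 iPSC-cardiomyocytes exposed 90 min at 37C, 5% CO2, to 0.2, 1, 10 and 100 uM in 0.5% DMSO. Ca2+ dye fluorescence gave average peak frequency; POD is EC95, a 95% beat-rate drop versus controls.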

The subject of a further experiment is TTR (gene 7276). Nature of the experiment: CCTE_GLTED_hTTR_0.5uM: CCTE's human Transthyretin (hTTR) Inhibition Assay, with 0.5uM TTR, Great Lakes Toxicology and Ecology Division (GLTED) Lab (AID 2284320). An outline of the steps: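 Probe (ANSA) displacement from 0.5 uM human transthyretin was followed by fluorescence (ex 380, em 475) after a 2 h incubation with chemical. Activity was scored as signal loss and fitted positively relative to DMSO.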

Read-out in another experiment: CD69, CD69 (gene 969)
Nature of the experiment: BSK_LPS_CD69: BioMAP Diversity Plus: LPS Assay for CD69 Biomarker Activity (AID 2284303). To be noted: primary human HUVEC with PBMC. An outline of the steps: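 CD69 surface levels were read by ELISA after 24 h chemical treatment of an LPS-stimulated HUVEC plus PBMC co-culture; positive-direction fit against DMSO vehicle.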

Take `CC(CCl)OP(=O)(OC(C)CCl)OC(C)CCl` (centres undefined): the molecule was classed as inactive in experiment [1], in experiment [2], in [3], in experiment [4], in experiment [5] and in experiment [6]. The call in experiment [8], in experiment [9], in [10], in [11], in [12] and in [13] was inactive. Further, the AC50 in experiment [7] is 5.43 µM (active).

For `OC[C@@H](O)[C@@H](O)[C@H](O)[C@@H](O)CO`, the outcome in experiment [1], in experiment [2], in experiment [3], in [4], in [5] and in [6] was inactive. Besides, the molecule was classed as inactive in experiment [8], in experiment [9], in experiment [10], in experiment [11], in experiment [12] and in experiment [14].

Consider `O=C(O)C(F)(F)C(F)(F)C(F)(F)C(F)(F)C(F)(F)C(F)(F)C(F)(F)C(F)(F)Cl`, for which, in experiment [13], the molecule was called inactive. For the same molecule, the half-maximal activity concentration (AC50) in the experiment on TTR (gene 7276) is 0.252 µM (active).

Take `O=C(Cl)C(F)(F)C(F)(F)C(F)(F)C(F)(F)C(F)(F)C(F)(F)C(F)(F)C(F)(F)F`: in the experiment with TTR (gene 7276), the AC50 was 0.491 µM (active).

On to `O=P(O)(O)OCCC(F)(F)C(F)(F)C(F)(F)C(F)(F)C(F)(F)C(F)(F)F`, for which the outcome in the experiment with CD69, CD69 (gene 969) is “inactive”; in [13] it was “inactive”.

Turning to `C=CC(=O)OCC(F)(F)C(F)(F)C(F)(F)C(F)(F)COC(=O)C=C`, the concentration at half-maximal activity (AC50) was 8.63 µM (active) and 9.41 µM (active) with CD69, CD69 (gene 969); 0.886 µM (active) with TTR (gene 7276). In addition, in experiment [13], the molecule was called inactive.

On to `O=C(O)C(F)(F)C(F)(F)C(F)(F)C(F)(F)F`, for which the result with CD69, CD69 (gene 969) was inactive. The half-maximal activity concentration (AC50) with TTR (gene 7276) is 10.2 µM (active).

With `O=C(O)C(F)(F)C(F)(F)C(F)F`, in the experiment with CD69, CD69 (gene 969), the outcome was inactive. In addition, the AC50 in the experiment on TTR (gene 7276) was 14.9 µM (active).

As to `FC(F)(F)C(F)(F)C(F)(F)C(F)(F)C(F)(F)CCI`, the result with CD69, CD69 (gene 969) was inactive. In addition, in the experiment with TTR (gene 7276), the concentration at half-maximal activity (AC50) is 18.6 µM (active).

Consider `COC(=O)CCC(F)(F)C(F)(F)C(F)(F)C(F)(F)F`, for which, in the experiment with CD69, CD69 (gene 969), the outcome was inactive. The concentration at half-maximal activity (AC50) with TTR (gene 7276) is 53.4 µM (active).

For `FC(F)(F)C(F)(F)C(F)(F)C(F)(F)CCI`, the outcome is “inactive” in the experiment with CD69, CD69 (gene 969) and “inactive” in [13]. Moreover, the AC50 with TTR (gene 7276) was 75 µM (active).

Consider `CC(C)(C)C(=O)CC(=O)C(F)(F)C(F)(F)C(F)(F)F`, for which the outcome in the experiment with CD69, CD69 (gene 969) was “inactive”; with TTR (gene 7276) it was “inactive”.

Take `O=C(O)C(F)(F)C(F)(F)OC(F)(F)F`: the outcome with CD69, CD69 (gene 969) was “inactive”; in experiment [13], “inactive”. Moreover, the AC50 with TTR (gene 7276) is 31.7 µM (active).

For the origin of these results see PubChem BioAssay (EPA / NIEHS).
